Conditions in all cases: Compound concentration 20.0 uM, Protein concentration 2.0 uM, Result type QC Liability
In assay [1] the target is Tyrosine-protein kinase ABL1 (Homo sapiens) (UniProt P00519).
Assay [2] addresses Cyclin-dependent kinase 2 (Homo sapiens) (UniProt P24941).
The target in assay [3] is Casein kinase I isoform delta (Homo sapiens) (UniProt P48730).
Assay [4] addresses Glycogen synthase kinase-3 beta (Homo sapiens) (UniProt P49841).
In assay [5] the target is Mitogen-activated protein kinase 1 (Homo sapiens) (UniProt P28482).
Chain of Mitogen-activated protein kinase 1 (Homo sapiens) (P28482 whole entry): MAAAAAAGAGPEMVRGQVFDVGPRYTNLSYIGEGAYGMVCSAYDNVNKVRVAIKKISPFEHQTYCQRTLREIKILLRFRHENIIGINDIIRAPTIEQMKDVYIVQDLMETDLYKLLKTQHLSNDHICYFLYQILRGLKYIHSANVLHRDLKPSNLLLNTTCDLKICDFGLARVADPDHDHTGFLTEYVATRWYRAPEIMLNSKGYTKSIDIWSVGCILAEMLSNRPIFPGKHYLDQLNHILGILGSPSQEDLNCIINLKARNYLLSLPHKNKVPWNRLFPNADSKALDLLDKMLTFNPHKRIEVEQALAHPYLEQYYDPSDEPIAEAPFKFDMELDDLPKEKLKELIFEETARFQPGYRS
Assay [6] has as its target T1, Aurora kinase A (Homo sapiens) (UniProt O14965).
T1 sequence (whole entry): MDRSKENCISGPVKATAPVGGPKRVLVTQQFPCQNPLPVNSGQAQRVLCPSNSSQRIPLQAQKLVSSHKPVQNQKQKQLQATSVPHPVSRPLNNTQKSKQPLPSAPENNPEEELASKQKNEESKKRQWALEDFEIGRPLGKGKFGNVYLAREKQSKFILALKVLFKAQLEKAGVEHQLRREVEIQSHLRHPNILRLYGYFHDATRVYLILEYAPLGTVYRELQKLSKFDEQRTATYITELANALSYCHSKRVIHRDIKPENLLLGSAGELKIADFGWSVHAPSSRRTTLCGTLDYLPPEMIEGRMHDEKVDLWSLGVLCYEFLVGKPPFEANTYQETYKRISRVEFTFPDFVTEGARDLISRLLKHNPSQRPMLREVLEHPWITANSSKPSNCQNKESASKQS

SMILES strings stand for the structures.

Chain of Tyrosine-protein kinase ABL1 (Homo sapiens) (P00519 whole entry): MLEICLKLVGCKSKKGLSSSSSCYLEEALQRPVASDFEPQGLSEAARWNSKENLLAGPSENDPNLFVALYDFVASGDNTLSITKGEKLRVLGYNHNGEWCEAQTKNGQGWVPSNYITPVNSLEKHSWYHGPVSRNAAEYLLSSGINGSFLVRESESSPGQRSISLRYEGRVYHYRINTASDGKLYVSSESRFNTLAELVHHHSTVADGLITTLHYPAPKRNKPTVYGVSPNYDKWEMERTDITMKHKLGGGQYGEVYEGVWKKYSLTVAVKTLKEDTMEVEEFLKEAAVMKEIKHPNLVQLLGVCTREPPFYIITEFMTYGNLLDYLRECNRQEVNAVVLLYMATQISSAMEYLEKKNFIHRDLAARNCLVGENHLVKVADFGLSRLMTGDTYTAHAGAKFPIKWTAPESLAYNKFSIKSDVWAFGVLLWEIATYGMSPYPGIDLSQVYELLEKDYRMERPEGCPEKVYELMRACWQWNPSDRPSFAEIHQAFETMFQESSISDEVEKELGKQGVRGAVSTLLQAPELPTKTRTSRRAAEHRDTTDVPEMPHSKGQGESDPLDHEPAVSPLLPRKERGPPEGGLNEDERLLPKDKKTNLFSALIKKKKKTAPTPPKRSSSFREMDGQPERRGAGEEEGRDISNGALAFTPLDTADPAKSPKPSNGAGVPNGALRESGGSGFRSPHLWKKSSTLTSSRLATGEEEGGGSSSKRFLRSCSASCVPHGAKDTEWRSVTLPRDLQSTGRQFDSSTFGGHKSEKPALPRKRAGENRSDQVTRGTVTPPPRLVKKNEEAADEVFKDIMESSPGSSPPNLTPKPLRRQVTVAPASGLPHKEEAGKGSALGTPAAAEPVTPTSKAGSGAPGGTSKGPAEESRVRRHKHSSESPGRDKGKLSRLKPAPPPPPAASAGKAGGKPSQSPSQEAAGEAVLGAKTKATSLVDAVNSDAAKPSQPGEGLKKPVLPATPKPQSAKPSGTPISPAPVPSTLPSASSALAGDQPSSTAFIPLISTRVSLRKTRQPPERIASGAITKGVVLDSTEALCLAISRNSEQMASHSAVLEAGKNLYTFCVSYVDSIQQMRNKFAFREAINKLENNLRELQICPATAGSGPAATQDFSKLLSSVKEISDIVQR
Chain of Casein kinase I isoform delta (Homo sapiens) (P48730 whole entry, looked up, canonical isoform): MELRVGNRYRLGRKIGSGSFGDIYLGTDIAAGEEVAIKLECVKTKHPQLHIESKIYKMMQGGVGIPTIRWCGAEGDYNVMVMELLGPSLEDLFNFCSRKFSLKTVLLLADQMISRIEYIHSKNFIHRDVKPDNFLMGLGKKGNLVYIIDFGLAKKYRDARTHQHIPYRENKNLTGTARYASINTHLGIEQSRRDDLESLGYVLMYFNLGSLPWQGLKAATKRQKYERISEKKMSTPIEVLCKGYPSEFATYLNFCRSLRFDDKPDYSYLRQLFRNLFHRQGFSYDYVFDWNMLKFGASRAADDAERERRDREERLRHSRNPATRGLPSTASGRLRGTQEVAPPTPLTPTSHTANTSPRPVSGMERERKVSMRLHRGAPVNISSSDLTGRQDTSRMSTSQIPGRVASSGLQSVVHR
Chain of Glycogen synthase kinase-3 beta (Homo sapiens) (P49841 whole entry, looked up): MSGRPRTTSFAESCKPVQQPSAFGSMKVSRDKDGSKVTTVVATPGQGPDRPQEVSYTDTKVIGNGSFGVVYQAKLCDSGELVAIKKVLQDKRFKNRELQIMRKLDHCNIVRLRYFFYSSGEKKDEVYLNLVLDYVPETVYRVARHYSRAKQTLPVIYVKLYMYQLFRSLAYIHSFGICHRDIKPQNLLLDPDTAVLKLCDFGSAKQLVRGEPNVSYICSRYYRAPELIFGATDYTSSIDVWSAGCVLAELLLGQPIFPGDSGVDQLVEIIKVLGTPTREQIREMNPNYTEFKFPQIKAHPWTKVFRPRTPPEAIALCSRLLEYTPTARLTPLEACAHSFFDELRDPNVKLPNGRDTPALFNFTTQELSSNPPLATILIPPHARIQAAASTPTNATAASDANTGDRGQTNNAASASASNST

As to `CN(C)C(=O)c1ccc(-c2cc(C(=O)N[C@@H]3CCc4ccccc43)no2)cc1O`, the ΔTm is 0.236 c in assay [1]; -0.0936 c in assay [2]; 0.0788 c in assay [3]; -0.463 c in assay [4]; -0.0605 c in assay [5]; 0.213 c in assay [6].

As for `CS(=O)(=O)N1CCCC(NC(=O)[C@H](CCC2CCCCC2)NC(=O)c2ccc(CNC(=O)c3cnc4ccccn34)cc2)C1` (some centres undefined), the ΔTm is 2.13 c in assay [1]; -0.19 c in assay [2]; 0.571 c in assay [3]; -0.0668 c in assay [4]; -0.218 c in assay [5]; 0.119 c in assay [6].

Turning to `CN(c1ncccc1CNc1ccnc(-c2nc3c(F)c(Cl)ccc3[nH]2)n1)S(C)(=O)=O`, the ΔTm in assay [1] amounted to 1.73 c; in assay [2], 0.96 c; in assay [3], 0.76 c; in assay [4], 0.69 c; in assay [5], 0.36 c; in assay [6], 1.93 c.

As to `O=C(NCCCN1CCOC1=O)c1cnc(NCc2cc(Br)ccc2Br)nc1NC1CCCC1`, the ΔTm in assay [1] is 0 c; in assay [2] it was -0.772 c; in assay [3] it was 0 c; in assay [4], 0 c; in assay [5], -0.601 c; in assay [6], 0.0724 c.
